# An excerpt weighted towards active compounds, which were near 12% of everything screened.
# G9a inh: G9a (human) methyltransferase inhibition; Q96KQ7; G9a H3K9 monomethylation, AlphaScreen, 2 h; 350,000 compounds, 8.8% hits; Potency, µM (highest dose often 102 µM), without a hit: at the highest dose activity, negative = inhibition, usual class: inhibitors; further: on the % scale 0 is the no-effect control and ±100 the full control effect; nearly all actives have a fitted effect of over 75% in size
#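 Enzyme 20 nM + cpd, 15 min RT; add b-H3K9 pep 500 nM / SAM 20 uM; 2 h RT; anti-H3K9me1 Ab 0.5 ug/mL + SA donor / anti-rabbit acceptor beads 20 ug/mL each, 10 min; AlphaScreen read.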
# BAZ2B inh: blocks human BAZ2B | AlphaScreen BAZ2B-H3K14Ac peptide displacement | Potency, µM (doses to about 114 µM), inactives show at the top dose activity change, negative = inhibition, usual class: inhibitors | 360,000 compounds, 4.4% hits | AID 504333; further: on the % scale 0 is the no-effect control and ±100 the full control effect; nearly all actives have a fitted effect of over 60% in size
#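 Inhibition is scored as reduced AlphaScreen emission. The BAZ2B/b-H3(5-23)K14Ac complex (50 nM each) in PBS pH 7.4, 0.01% Tween-20 meets compound (up to 110 uM) for 30 min at RT before bead addition.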
# L3MBTL1 block: blocks human L3MBTL1. Q9Y468. AlphaScreen L3MBTL1–H3K9me1 peptide binding. Potency, µM (series often up to 57.1 µM), inactives show at the highest dose activity, negative = inhibition, hits mostly inhibitors. AID 485360. 230,000 compounds, 0.66% hits; further: on the % scale 0 is the no-effect control and ±100 the full control effect; nearly all actives have a fitted effect of over 60% in size
#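 Displacement of a biotinylated histone H3(1-15) peptide monomethylated at Lys9 (75 nM) from L3MBTL1 (50 nM) was measured by AlphaScreen after a 30 min room-temperature compound incubation; cefsulodin titration served as intraplate control.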
# HP1b chromo inh: inhibitors of HP1-beta chromodomain binding to methylated histone tails | AlphaScreen HP1-beta / biotin-H3K9me3 peptide binding | P83916 | Potency, µM (titrated, usually from 114 µM), for inactives: at the highest dose activity change, negative = inhibition, most hits filed as inhibitors | 390,000 compounds, 0.56% hits; further: nearly all actives have a fitted effect of over 70% in size
#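 HP1-beta protein (50 nM final) preincubated 30 min at room temperature with biotinylated H3(1-18)K9me3 peptide (50 nM) in PBS pH 7.4, 0.01% Tween-20, then compound added for 30 min. AlphaScreen streptavidin donor/nickel chelate acceptor beads (10 ug/mL final), 30 min dark, luminescence read.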
# JMJD2A Tudor: blocks the human JMJD2A Tudor domain. AlphaScreen JMJD2A-Tudor / H3K4me3 peptide binding. O75164. 390,000 compounds, 4.4% hits. Potency, µM (titrated, usually from 114 µM), inactives show at the highest dose activity change, negative = inhibition, most hits filed as inhibitors; further: on the % scale 0 is the no-effect control and ±100 the full control effect; nearly all actives have a fitted effect of over 50% in size
# Sfp inh: Sfp phosphopantetheinyl transferase inhibition; Biochemical Sfp PPTase activity, qHTS; 310,000 compounds, 3.5% hits; Potency, µM, for inactives: largest response in the series, negative = inhibition, actives largely listed as inhibitors;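 further: the enzyme is Sfp with the accession as filed and its product quenches rhodamine fluorescence; 0% = enzyme reaction without inhibitor and -100% = no enzyme wells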
#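 Sfp 15 nM + cpd, 15 min RT; start w/ rhodamine-CoA 5 uM, BHQ-2-YbbR 12.5 uM (final); 50 mM Hepes pH 7.6, 10 mM MgCl2, 0.01% NP-40, 0.01% BSA; read 525/598 nm at 0 and 30 min.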
# The depositor's hits bear a star; ? = inconclusive; / = no result shown; ! = a repeat was not active; [ ] = remark or other dose. The call rests on the fitted dose curve; in most records, active means well fitted curve in the direction sought with a large enough effect; inconclusive means small, poorly fitted or top-dose-only effect, or another doubt; inactive means no such curve, though single readings can be large; an effect the other way counts as inactive or inconclusive. Potency means the concentration at half of the fitted maximal effect.
SMILES,G9a inh,BAZ2B inh,L3MBTL1 block,HP1b chromo inh,JMJD2A Tudor,Sfp inh
O=C(Nc1nc2ccccc2n1CCN1CCCC1)C1CCCCC1,9%[12.7 µM],50µM*,/,15%,-26%,20%
CC[C@H](C)[C@@H]1NC(=O)[C@H](Cc2ccc(O)cc2)NC(=O)[C@@H](N)CSSC[C@@H](C(=O)N2CCC[C@H]2C(=O)N[C@@H](CC(C)C)C(=O)NCC(N)=O)NC(=O)[C@H](CC(N)=O)NC(=O)[C@H](CCC(N)=O)NC1=O,/,/,/,/,/,7%
CCN(C/C=C/C#CC(C)(C)C)Cc1cccc(OCc2cc(-c3ccsc3)cs2)c1,/,/,/,/,/,13%
COC(=O)CSC1=C(C#N)C(c2ccccc2)CC(=O)N1 (centres undefined),-9%[12.7 µM],5%,-20%,31%,-11%,?
CC[C@H](C)[C@H](NC(=O)[C@H](Cc1ccc(O)cc1)NC(=O)[C@@H]1CCCN1C(=O)[C@H](CCCCN)NC(=O)[C@@H](N)CCCCN)C(=O)N[C@@H](CC(C)C)C(=O)O,/,/,/,/,/,-6%
Cc1ccc(NNC(=O)c2ccno2)c(C)c1,0.79µM*,-1%,-3%,49%,-17%,-9%
Cn1c(=O)c(=O)n(C)c2cc(N3CCCC3)c(NS(=O)(=O)c3ccc(Cl)cc3)cc21,?,-34%,/,29%,-33%,-10%
Cc1nn(C)c2c1c(C(F)(F)F)cc(=O)n2C(C)C(=O)Nc1ccccc1F (centres undefined),30%[59 µM],0%,/,12%,-13%,/
Cc1ccc2nc(N/N=C\c3ccc([N+](=O)[O-])o3)nc(-c3ccccc3)c2c1,-9%,-31%,/,14%,-16%,-1%
CC(=O)Nc1nc(C)c(S(N)(=O)=O)s1,2%,-1%,-1%,42%,-7%,31%
CCn1ccnc1CNCc1cn(-c2cc(C)ccc2C)nc1-c1ccccc1,-10%,40µM*,?,10%,?,-14%
CC(=O)Nc1ccc(N=Cc2c(O)ccc3ccccc23)cc1,1.8µM*,-25%,-8%,1%,-27%,-2%
N=c1c2c3c(sc2nc2n1CCCCC2)CCCCC3,50µM*,8%,5%,23%,10%,-19%
CSCCC(NC(=O)c1cccc(C)c1)C(=O)Nc1sccc1C(N)=O (centres undefined),50µM*,-30%,/,17%,-17%,-1%
COc1ccc(C)c2sc(NC(=O)c3ccc(S(=O)(=O)N4CCOCC4)cc3)nc12,-20%[59 µM],5%,/,13%[57 µM],-21%,/
CCOC(=O)C1CCCN(C(=O)c2ccc(CS(=O)(=O)c3ccc(C)cc3)o2)C1 (centres undefined),50µM*,?,/,20%,?,-3%
COc1ccc(NC(=O)c2nnn(CC(=O)Nc3cc(C)cc(C)c3)c2N)c(OC)c1,-26%[59 µM],/,/,11%,-18%,/
COc1ccc(Cc2n[nH]c(=S)n2-c2ccc3c(c2)OCCO3)cc1,8.9µM*,-23%,4%,13%,6.3µM*,-24%
COc1ccc(/C=C2\CN(Cc3ccccc3)C/C(=C\c3ccc(OC)cc3)C2=O)cc1,18µM*,?,-17%,?,?,?
O=C(Nc1cccc(C(F)(F)F)c1)c1ccc2snnc2c1,4%[59 µM],4%,/,34%,3%,/
Cc1cc2nc(N3C(=O)CNC3=S)sc2cc1C,1%,45µM*,-5%,29%,-20%,2%
COc1ncc2nc(-c3cn(C)c4ccccc34)c(=O)n(CCC#N)c2n1,12%[0.501 µM],/,/,/,/,26%
O=S1(=O)N=C(Oc2ccc(Cl)cc2)c2ccccc21,/,/,/,/,100µM*,/
COc1ccc2cc1Oc1ccc(cc1)C[C@H]1c3c(cc(OC)c4c3Oc3c(ccc5c3[C@H](C2)N(C)CC5)O4)CCN1C,/,/,-5%,?,20µM*,/
CN1CC=C2C(C#N)=C(N)C(C#N)(C#N)[C@H](c3ccoc3)[C@H]2C1,40µM*,-11%,/,33%,-5%[57.1 µM],0%
Cc1cccc(C(=O)Nc2ccccc2OCc2cc(=O)n3ccccc3n2)c1,2%[59 µM],7%,/,20%[57 µM],-11%,/

# From PubChem BioAssay
